How the values were obtained:
Format in all cases: functional
Plasmodium falciparum [1] = test: GSK_TCMDC: Inhibition of Plasmodium falciparum 3D7 in whole red blood cells, using parasite LDH activity as an index of growth. Test compounds present at 2uM
Plasmodium falciparum [2] = test: GSK_TCMDC: Inhibition of Plasmodium falciparum Dd2 in whole red blood cells, using parasite LDH activity as an index of growth. Test compounds present at 2uM
HepG2 = test: GSK_TCMDC: Percent inhibition of human HepG2 cell line. Test compounds present at 10uM.

With C/C=C/COc1ccc(-c2c(C)[nH]c(C)c(Cl)c2=O)cc1 the Inhibition (Plasmodium falciparum [1]) was 97%, the Inhibition (Plasmodium falciparum [2]) was 97% and the Inhibition (HepG2) was 0%.
Molecule CCN(CC)CCCNc1ncc2c(-c3ccc(NC(=O)Nc4cc(C(F)(F)F)ccc4F)cc3)nn(C)c2n1.O=C(O)C(F)(F)F has an Inhibition (Plasmodium falciparum [1]) of 99%, an Inhibition (Plasmodium falciparum [2]) of 74% and an Inhibition (HepG2) of 81%.
CCCCNC[C@@H](O)[C@H](Cc1ccccc1)NC(=O)c1cc(NCC)cc(N2CCCCS2(=O)=O)c1.Cl was tested, and the Inhibition (Plasmodium falciparum [1]) was 99%, the Inhibition (Plasmodium falciparum [2]) was 98% and the Inhibition (HepG2) was 11%.
In the case of Cn1cncc1C(=O)Nc1ccc(-c2cccc(-c3nc4cc(F)ccc4[nH]3)c2)cc1, the Inhibition (Plasmodium falciparum [1]) is reported as 100%, the Inhibition (Plasmodium falciparum [2]) is reported as 23% and the Inhibition (HepG2) is reported as 5%.
With COc1cc(NC(=O)/C=C/c2cc(F)cc(F)c2F)cc(OCCN2CCN(CCN3CCOCC3)CC2)c1.O=C(O)C(=O)O the Inhibition (Plasmodium falciparum [1]) was 100%, the Inhibition (Plasmodium falciparum [2]) was 94% and the Inhibition (HepG2) was 21%.
With COc1ccc(CNCc2ccc(F)cc2)cc1-c1cccc(S(=O)(=O)NCCN2CCCC2)c1.O=C(O)C(F)(F)F the Inhibition (Plasmodium falciparum [1]) was 100%, the Inhibition (Plasmodium falciparum [2]) was 54% and the Inhibition (HepG2) was 43%.
COc1cc(-n2cnc3cc(-c4ccc(Cl)cc4)sc3c2=O)ccc1OCCN1CCC(c2cccc(NC(C)=O)c2)CC1.O=C(O)/C=C\C(=O)O gave an Inhibition (Plasmodium falciparum [1]) of 99%, an Inhibition (Plasmodium falciparum [2]) of 80% and an Inhibition (HepG2) of 61%.
Molecule COc1cc2nc(N3CCC(CNC(=O)c4cc5ccccc5s4)CC3)nc(N)c2cc1OC has an Inhibition (Plasmodium falciparum [1]) of 100%, an Inhibition (Plasmodium falciparum [2]) of 100% and an Inhibition (HepG2) of 8%.
Molecule Cn1nc(-c2ccc(NC(=O)Nc3ccc4ccccc4c3)c(F)c2)c2cnc(NCCN3CCOCC3)nc21.O=C(O)C(F)(F)F has an Inhibition (Plasmodium falciparum [1]) of 93%, an Inhibition (Plasmodium falciparum [2]) of 3% and an Inhibition (HepG2) of 62%.
For C[C@H](Cc1ccc(OCCCCCCOc2ccc(C[C@@H](C)NC[C@H](O)c3cccc(Cl)c3)cc2)cc1)NC[C@H](O)c1cccc(Cl)c1.Cl, the Inhibition (Plasmodium falciparum [1]) was 99%, the Inhibition (Plasmodium falciparum [2]) was 99% and the Inhibition (HepG2) was 99%.
For N#Cc1cc(C(=O)Nc2ccccc2)c(N)nc1SCC(=O)Nc1ccc(Br)cc1, the Inhibition (Plasmodium falciparum [1]) was 100%, the Inhibition (Plasmodium falciparum [2]) was 66% and the Inhibition (HepG2) was 11%.
With COc1ccc2nccc([C@@H](O)CN3CCC(NCc4ccc5nnsc5c4)CC3)c2c1.O=C(O)C(=O)O the Inhibition (Plasmodium falciparum [1]) was 99%, the Inhibition (Plasmodium falciparum [2]) was 0% and the Inhibition (HepG2) was 16%.
For Cc1ccc2[nH]c(-c3ccc(C=CC(=O)NCc4ccc(Cl)c(Cl)c4)cc3)nc2c1, the Inhibition (Plasmodium falciparum [1]) was 96%, the Inhibition (Plasmodium falciparum [2]) was 18% and the Inhibition (HepG2) was 5%.
N#Cc1cccc(Nc2nccc(Nc3ccc(Oc4ccccc4)cc3)n2)c1 showed an Inhibition (Plasmodium falciparum [1]) of 94%, an Inhibition (Plasmodium falciparum [2]) of 17% and an Inhibition (HepG2) of 12%.
Work on COc1ccc2nccc([C@@H](O)CN3CCC(NC(=O)c4cc5cccnc5[nH]4)CC3)c2c1.Cl yielded an Inhibition (Plasmodium falciparum [1]) of 94%, an Inhibition (Plasmodium falciparum [2]) of 6% and an Inhibition (HepG2) of 0%.
Work on O=C(/C=C/c1ccc(Cl)c(Cl)c1)N1CCC(C(O)CN2CCC(c3c[nH]c4ccccc34)CC2)CC1.O=C(O)C(F)(F)F (stereo not drawn) yielded an Inhibition (Plasmodium falciparum [1]) of 99%, an Inhibition (Plasmodium falciparum [2]) of 46% and an Inhibition (HepG2) of 14%.
Work on O=C(Nc1ccc2c(c1)OCO2)c1cc(-c2cccnc2)nc2ccc(Cl)cc12 yielded an Inhibition (Plasmodium falciparum [1]) of 89%, an Inhibition (Plasmodium falciparum [2]) of 41% and an Inhibition (HepG2) of 9%.
COc1ccc2ccc(F)c(CC(=O)N3CCOC(CNCc4cccc(-c5ccc(F)cc5)n4)C3)c2n1 (stereo not drawn) was tested, and the Inhibition (Plasmodium falciparum [1]) was 92%, the Inhibition (Plasmodium falciparum [2]) was 1% and the Inhibition (HepG2) was 5%.
CCn1c(Sc2ccc(C#N)c([N+](=O)[O-])c2)nnc1-c1cccc(Cl)c1 showed an Inhibition (Plasmodium falciparum [1]) of 95%, an Inhibition (Plasmodium falciparum [2]) of 88% and an Inhibition (HepG2) of 0%.
For O=C(Nc1cccc(-c2ccc(-c3nc4cc(C(F)(F)F)ccc4[nH]3)cc2)c1)Nc1ccc(F)c(F)c1F, the Inhibition (Plasmodium falciparum [1]) was 100%, the Inhibition (Plasmodium falciparum [2]) was 99% and the Inhibition (HepG2) was 45%.
With Nc1c2ccccc2nc2cc(Cl)ccc12 the Inhibition (Plasmodium falciparum [1]) was 100%, the Inhibition (Plasmodium falciparum [2]) was 86% and the Inhibition (HepG2) was 24%.
With Cc1ccc(Oc2ccc(CNc3nc(Nc4cccc(F)c4)nc(Nc4cccc(F)c4)n3)cc2)cc1 the Inhibition (Plasmodium falciparum [1]) was 86%, the Inhibition (Plasmodium falciparum [2]) was 0% and the Inhibition (HepG2) was 0%.
CC(C)C1C(O)=C(c2ccc3ccccc3c2)C(=O)N1CC1CCCCC1 (stereo not drawn) was tested, and the Inhibition (Plasmodium falciparum [1]) was 84%, the Inhibition (Plasmodium falciparum [2]) was 43% and the Inhibition (HepG2) was 11%.
With CCOC(=O)c1ccc(NC(=O)Nc2cccc(-c3ccc(-c4nc5cc(C(F)(F)F)ccc5[nH]4)cc3)c2)cc1 the Inhibition (Plasmodium falciparum [1]) was 100%, the Inhibition (Plasmodium falciparum [2]) was 99% and the Inhibition (HepG2) was 62%.
Molecule O=C(Cc1ccccc1)NC(CCN1CCC(N(C2CC2)S(=O)(=O)c2cccc(C(F)(F)F)c2)CC1)c1ccc(Cl)c(Cl)c1 (stereo not drawn) has an Inhibition (Plasmodium falciparum [1]) of 85%, an Inhibition (Plasmodium falciparum [2]) of 27% and an Inhibition (HepG2) of 19%.
O=C(CCc1c[nH]cn1)Nc1cccc(-c2ccc(-c3nc4cc(F)ccc4[nH]3)s2)c1 showed an Inhibition (Plasmodium falciparum [1]) of 100%, an Inhibition (Plasmodium falciparum [2]) of 69% and an Inhibition (HepG2) of 17%.

Reference: ChEMBL document CHEMBL1157539, “Thousands of chemical starting points for antimalarial lead identification” (Nature, 2010)
